Experimental findings from PubChem BioAssay (NCATS) are described below.

The structures appear in SMILES notation. Results filed as inconclusive are left out. Where a structure was tested more than once in an assay, its records may differ in their call. Active and inactive are the calls of the source. Calls follow the shape of the dose curve; as a rule, active = well fitted cell-killing curve with a large enough effect; inconclusive = small, poorly fitted or top-dose-only effect, or effect the other way; inactive = flat fitted curve, though single readings scatter.
% is scaled to controls: 0 for no effect and ±100 for the full control effect; potency is read from the fitted curve at half-maximal effect.

The assay relates to CAOV3. The assay is described as follows: Primary qHTS to identify gynecologic anti-cancer compounds using libraries of approved drugs and bioactive compounds (AID 1345084). Also: nearly all actives have a fitted effect of over 55% in size. To be noted: Gynecologic cancer cell panel viability, ATPlite luminescence, 48 h; series mostly up to 57.5 µM; activity change, negative = cytotoxicity: at the top concentration. The source says:
National Center for Advancing Translational Sciences [NCATS] Assay Overview: Chemotherapeutic drug responses vary from cancer to cancer and from patient to patient. These variations could be caused by a number of factors including patient genomic background, tumor mutations, tumor heterogeneity, and aspects of drug treatment. Chemotherapeutic drug resistance is also a common issue and can lead to ineffective treatment and patient death. Here we have profiled the cell killing effects of thousands of compounds to characterize the responses in three gynecological cancers, identify cancer-selective compounds, and understand the diversity of responses to these compounds from pan-cancer suppressors to single cell line selective compounds. In this assay, we screened a 7,914 compound drug library that included approved drug and bioactive compounds in six ovarian, three cervical, and […] placental cancer cell lines using the ATPlite assay for cell viability. […] The cervical cancer cell lines included HeLa, Ca Ski, and C-33 A. The placental cancer cell lines included JEG-3. HEK 293T cells were used as the control cell line to determine the selectivity index. ATPlite is a luminescence based assay reliant on the conversion of a luciferase substrate to light in the presence of ATP. As a cytotoxic compound will suppress growth and decrease the number of cells, the concentration of ATP will decrease, and less light signal will be detected in the well.
Assay Protocol Summary: 1,000 cells in 4 uL of media were dispensed into white, solid bottom 1536-well plates using a Multidrop Combi (Thermo Scientific). The Assay plates were incubated for 16 hours at 37 C with 5% CO2 in assay plates, followed by the addition of 23 nL of DMSO or drug dissolved in DMSO. Each compound was assayed in five concentrations (0.092, 0.46, 2.3, 11.5, and 57.5 uM), using the automated Wako 1536 Pin Tool workstation and incubated at 37 C with 5% CO2 48 hours. 4 uL of ATPlite, the ATP monitoring reagent, was then added to the each well of the assay plates using the Multidrop Combi reagent dispenser followed by incubation for 15 minutes at room temperature. The resulting luminescence was measured using the ViewLux plate reader.
A general note: In qHTS, concentration-response curves come from the screen itself.
On to `Nc1ccc(-c2ccc3ncc4ccc(=O)n(-c5cccc(C(F)(F)F)c5)c4c3c2)cn1`, for which the Potency is 631 nM (active).

Take `Cc1nc(C(=O)NCC(=O)O)c(O)c2ccc(Oc3ccccc3)cc12`: the “activity change, negative = cytotoxicity” value was -1.62% (inactive). On the same count and under the same terms, the figure for `CCCCC[C@H](O)C=C[C@H]1[C@H](O)CC(=O)[C@H]1CC=CCCCC(=O)O` is 9.76% (inactive). As for `CNC(=O)c1c(-c2ccc(F)cc2)oc2cc(N(CCO)S(C)(=O)=O)c(C3CC3)cc12`, the “activity change, negative = cytotoxicity” value is 12.4% (inactive). On the same count and under the same terms, for `COc1nccc(-c2c(-c3ccc(F)cc3)ncn2C2CCC(O)CC2)n1` (stereo not given) the value was -0.891% (inactive); for `Cc1ccc2c(c1)C(=O)[C@]1(O)CCN(c3ccccc3)C1=N2`, 9.24% (inactive). On to `Fc1ccc(CNc2ncnc3ccc(F)cc23)cc1`, for which the “activity change, negative = cytotoxicity” value is 0.471% (inactive). For `Cc1ccccc1C(=O)c1ccc(Nc2ccc(Br)cc2N)cc1Cl`, the “activity change, negative = cytotoxicity” value is -28.7% (inactive).

Take `CCNC(=O)c1noc(-c2cc(C(C)C)c(O)cc2O)c1-c1ccc(CN2CCOCC2)cc1`: the “activity change, negative = cytotoxicity” value is -39.5% (inactive). The same measure, in the same setting: for `CCCCC(F)(F)[C@@]1(O)CC[C@H]2[C@H](CC(=O)[C@@H]2CCCCCCC(=O)O)O1` the value was 1.43% (inactive); for `O=S(=O)(O)c1ccc2cc(N=Nc3cc(S(=O)(=O)O)c4cccnc4c3O)ccc2c1`, 0.111% (inactive); for `CC1CCN(c2cc(N3CCN(C)CC3)ccc2NC(=O)c2cc(C#N)c[nH]2)CC1`, 12.3% (inactive). The same measure, in the same setting: the figure for `C[C@@H](NC(=O)c1ncnc(N)c1Cl)c1ncc(C(=O)Nc2cc(C(F)(F)F)c(Cl)cn2)s1` is -35% (inactive).

Consider `COc1ccc(-c2cc3nccn3c(Nc3ncccc3C(N)=O)n2)cc1OC`, for which the “activity change, negative = cytotoxicity” value was -27% (inactive). Take `COc1ccc(-c2ccc3ncc4c(c3c2)n(-c2ccc(N3CCNCC3)c(C(F)(F)F)c2)c(=O)n4C)cn1`: the Potency is 2510 nM (active). With `c1cc(OCCN2CCCCC2)cc(-c2n[nH]c3ccc(-c4ncn[nH]4)cc23)c1`, the “activity change, negative = cytotoxicity” value was 16.1% (inactive). Turning to `CN1CCc2c(n(Cc3ccc(C(=O)NO)cc3)c3ccccc23)C1`, the “activity change, negative = cytotoxicity” value was -2.04% (inactive).

For the compound `C[C@@]1(c2cc(-c3cncnc3)c(F)cc2F)CCSC(N)=N1`, the “activity change, negative = cytotoxicity” value is 17% [at 25.3 µM] (inactive). For `O=C(Nc1cccc2c(=O)cc(-c3nn[nH]n3)oc12)c1ccc(OCCCCc2ccccc2)cc1`, the “activity change, negative = cytotoxicity” value is 4.09% (inactive).

Take `O=C(O)CCNc1cc(N2CCc3ccccc3CC2)nc(-c2ccccn2)n1`: the “activity change, negative = cytotoxicity” value was 26.6% (inactive). Still for that read-out and setting: the figure for `CC(C)(C)c1nc(-c2cccc(NS(=O)(=O)c3c(F)cccc3F)c2F)c(-c2ccnc(N)n2)s1` is 31.2% (inactive); for `CCN1C[C@H](C)n2c(c(O)c3c(=O)n(Cc4ccc(F)c(Cl)c4)nc(C(=O)NC)c32)C1=O` it is 14.2% (inactive). For `COc1ccc(-c2nc3ccc(C4=NNC(=O)CC4C)cc3[nH]2)cc1` (stereo not given), the Potency was 17.8 µM (active) and inactive. In the case of `C[C@H](c1ccc(F)cc1CCCC(=O)O)N(c1cc(F)ccc1F)S(=O)(=O)c1ccc(Cl)cc1`, the “activity change, negative = cytotoxicity” value was 18.8% (inactive). Still for that read-out and setting: the figure for `COc1nccc(-c2c(-c3ccc(F)cc3)ncn2C2CCNCC2)n1` is 10.2% (inactive); for `CCC(=O)N1CCN(c2ccc(-n3c(=O)ccc4cnc5ccc(-c6cnc7ccccc7c6)cc5c43)cc2C(F)(F)F)CC1` it is -22.6% [at 11.6 µM] (inactive). The same measure, in the same setting: the figure for `Cc1cc(C(C)Nc2ccccc2)c2nc(N3CCOCC3)cc(=O)n2c1` (stereo not given) is -13.5% (inactive).

In the case of `CN(C)c1ccc(-c2nc3ncc(Cl)c(N4CCN(CC(=O)Nc5nccs5)CC4)c3[nH]2)cc1`, the “activity change, negative = cytotoxicity” value is -11.3% [at 25.3 µM] (inactive). On the same count and under the same terms, the figure for `O=C(Nc1ccc(OC(F)(F)F)cc1)c1sccc1NCc1ccnc2ccccc12` is -7.04% (inactive); for `COc1ccc(CCC(=O)Nc2nc3ccc(Cl)cc3s2)cc1OC` it is 8.41% (inactive). Consider `NC(=O)c1ccc(N(C(N)=O)c2c(F)cccc2F)nc1-c1ccc(F)cc1F`, for which the “activity change, negative = cytotoxicity” value was 4.19% (inactive). On the same count and under the same terms, for `CS(=O)(=O)c1ccc(C2=C(c3ccccc3)C(=O)OC2)cc1` the value was 15.2% (inactive).

Consider `O=C(CO)N1CCC(c2[nH]nc(-c3ccc(Cl)cc3)c2-c2ccncn2)CC1`, for which the “activity change, negative = cytotoxicity” value was 28.2% (inactive). On the same count and under the same terms, the figure for `COc1ccc(Cn2ccc3ccc(C(=O)NO)cc32)cc1` is -12.3% (inactive); for `Cc1cnc(-c2cc(N3CCN(C(=O)CCS(C)(=O)=O)CC3)ncc2Cl)c(C)c1` it is 21.4% (inactive). The same measure, in the same setting: the figure for `Cc1cccc2c1CC[C@H](CN1CCC(c3c(Cl)cccc3Cl)CC1)C[C@@H]2O` is -39.2% (inactive).

Consider `COc1cc2ncnc(Nc3cc(Br)c(O)c(Br)c3)c2cc1OC`, for which the “activity change, negative = cytotoxicity” value was 10.2% (inactive).

On to `CCCCn1c(=O)n(Cc2ccccc2F)c(=O)c2[nH]c(Cc3ccc(NC(C)=O)cc3)nc21`, for which the “activity change, negative = cytotoxicity” value was -0.523% (inactive). The same measure, in the same setting: the figure for `CN[C@@H](C)[C@H]1[C@H](O)C[C@@]2(C)[C@@H]3CC[C@H]4C(C)(C)[C@@H](NC)CC[C@@]45C[C@@]35CC[C@]12C` is 7.65% [at 11.6 µM] (inactive); for `CNC(=O)c1ccc2c(C(=Nc3cccc(CN(C)C)c3)c3ccccc3)c(O)[nH]c2c1` it is -4.31% (inactive).
